Values joined by “and” are separate entries in the source; they are usually repeats but may differ in a detail not shown here. Equal entries are not always repeated. Active and inactive are the calls of the source. The calls were made as follows: active = hit-call score of the fitted dose curve at least 0.9, where 1 is the maximum; inactive = score below 0.9.

The first assay deals with Transcription factor E2F1 (Homo sapiens) (UniProt Q01094). Nature of the assay: ATG_E2F_CIS: Attagene CIS-FACTORIAL HepG2 Assay for human E2F Transcription Factor 1 (AID 2282935). The following applies: HepG2 Attagene cis-reporter, E2F reporter RNA transcripts; actives raise or lower the signal. In a few lines: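 Measures reporter transcript levels via RT-PCR with capillary electrophoresis detection in HepG2 cells harboring cis-regulated reporter units; 24 h post-dose; bidirectional curve fitting with DMSO as baseline.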
Chain of Transcription factor E2F1 (Homo sapiens) (Q01094 whole entry, looked up): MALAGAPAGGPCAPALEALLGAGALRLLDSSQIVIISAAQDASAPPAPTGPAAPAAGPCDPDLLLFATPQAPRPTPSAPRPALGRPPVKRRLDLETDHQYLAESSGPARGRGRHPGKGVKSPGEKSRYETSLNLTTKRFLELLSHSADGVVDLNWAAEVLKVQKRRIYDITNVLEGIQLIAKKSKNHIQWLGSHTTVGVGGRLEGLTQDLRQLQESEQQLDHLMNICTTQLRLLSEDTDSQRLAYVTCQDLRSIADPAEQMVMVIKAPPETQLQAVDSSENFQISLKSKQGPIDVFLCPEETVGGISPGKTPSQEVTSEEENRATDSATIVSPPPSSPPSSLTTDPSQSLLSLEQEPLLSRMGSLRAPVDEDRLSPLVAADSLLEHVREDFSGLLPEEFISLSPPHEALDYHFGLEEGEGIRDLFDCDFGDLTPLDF
For `Cc1oc2c(NC(=O)c3c(Cl)cccc3Cl)cccc2c1C(C)(C)O`, the call was inactive.
For the compound `COc1ccc2cc(S(=O)(=O)N[C@H](CC(=O)N[C@H](Cc3ccc(CN4[C@H](C)CCC[C@@H]4C)cc3)C(=O)N(C)C(C)C)c3ccc4c(c3)OCO4)ccc2c1`, the AC50 was 11 µM (active).
With `c1ccc2n[nH]nc2c1`, the outcome was inactive.
On the same count and under the same terms, with `CN1C(=O)CC[C@H]1c1cccnc1` the entry was “inactive”.
Still for that read-out and setting: for `CCCCCCCCCCCCO` the value was “inactive”; for `COc1cc(C(=O)NC2CCN(C)CC2)ccc1Nc1ncc2c(n1)N(C1CCCC1)CC(F)(F)C(=O)N2C`, “inactive”; for `O=C(OCCCCCCOC(=O)c1ccccc1)c1ccccc1`, “inactive”.
`CC(C)(C)c1csc(-c2cc3cc(OCc4ccccc4CC(=O)O)ccc3o2)n1`: the compound was classed as inactive.
Still for that read-out and setting: for `CCCCCCCCCCCC[N+](C)(C)C` the value was “inactive”; for `CC(C)(C)c1cc(/C=C2\SC(N)=NC2=O)cc(C(C)(C)C)c1O`, “inactive”.
Turning to `CCCC(=O)OCCC(C)C`, the result was inactive.
Consider `Cc1ncc(CO)c(CO)c1O`, for which the compound was called inactive.
Consider `CCCCOC(=O)CC(CC(=O)OCCCC)(OC(C)=O)C(=O)OCCCC`, for which the outcome was inactive.
Take `O=c1[nH]sc2ccccc12`: the compound was classed as inactive.
The same measure, in the same setting: with `Cc1cccc2ccccc12` the entry was “inactive”; with `CC(C)(O)c1ccc(CNC(=O)c2cccnc2Oc2ccc3nonc3c2)cc1`, “inactive”; with `CCO[Si](CCCNC(N)=O)(OCC)OCC`, “inactive”.
Still for that read-out and setting: for `C[C@]12CC[C@@H]3c4ccc(O)cc4CC[C@H]3[C@@H]1CCC2=O` the value was “inactive”.

System in the next assay: not listed separately
Nature of the assay: ATG_E_Box_CIS: Attagene CIS-FACTORIAL HepG2 Assay for human Enhancer Box (E-box) (AID 2282936). The note with it: HepG2 E-box cis-reporter transcription, actives raise or lower the signal. In a few lines: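 First, HepG2 cells receive multiple cis-regulated reporter constructs by transient transfection. Next, chemicals are applied for 24 h. Finally, reporter mRNA is quantified via RT-PCR and capillary electrophoresis, with DMSO as baseline.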
Consider `CC1=CC(=O)/C(=C(/C)O)C(=O)O1`, for which the result was inactive.
For `Cc1oc2c(NC(=O)c3c(Cl)cccc3Cl)cccc2c1C(C)(C)O`, the outcome was inactive.
On the same count and under the same terms, for `CCCCCCCCCC(=O)O` the value was “inactive”; for `COc1ccc2cc(S(=O)(=O)N[C@H](CC(=O)N[C@H](Cc3ccc(CN4[C@H](C)CCC[C@@H]4C)cc3)C(=O)N(C)C(C)C)c3ccc4c(c3)OCO4)ccc2c1`, “inactive”; for `c1ccc2n[nH]nc2c1`, “inactive”.
The same measure, in the same setting: with `CN1C(=O)CC[C@H]1c1cccnc1` the entry was “inactive”.
Same read-out and setting: for `O=C(O)Cn1c(=O)n(Cc2ccc(Br)cc2F)c(=O)c2ccc(Cl)cc21` the value was “inactive”; for `CCCCCCCCCCCCO`, “inactive”; for `COc1cc(C(=O)NC2CCN(C)CC2)ccc1Nc1ncc2c(n1)N(C1CCCC1)CC(F)(F)C(=O)N2C`, “inactive”.
On to `O=C(OCCCCCCOC(=O)c1ccccc1)c1ccccc1`, for which the result was inactive.
Regarding `CC(C)(C)c1csc(-c2cc3cc(OCc4ccccc4CC(=O)O)ccc3o2)n1`, the outcome was inactive.
Turning to `O=C=NCCCCCCN=C=O`, the outcome was inactive.
Regarding `O=C1c2ccccc2C(=O)N1CCc1noc(-c2ccc(CN3CCCCCC3)s2)n1`, the result was inactive.
Take `CCCCCCCCCCCC[N+](C)(C)C`: the AC50 was 33.4 µM (active) and 22.5 µM (active).
Still for that read-out and setting: for `CC(=O)N1CCN(c2ccc(OC[C@H]3CO[C@](Cn4ccnc4)(c4ccc(Cl)cc4Cl)O3)cc2)CC1` the value was 54.6 µM (active).
As for `NCc1cccc(C2CCN(C(=O)c3ccc(C#Cc4ccccc4F)o3)CC2)c1`, the result was inactive.
On the same count and under the same terms, for `O=C1O[C@H]([C@@H](O)CO)C(O)=C1O` the value was “inactive”.
For `Cc1occc1C(=O)Nc1ccc(C(=O)N2CCC(F)(F)/C(=C\C(=O)N3CCC(N4CCCCC4)CC3)c3ccccc32)cc1`, the concentration at half-maximal activity (AC50) was 27.4 µM (active).
In the case of `CC(C)(C)c1cc(/C=C2\SC(N)=NC2=O)cc(C(C)(C)C)c1O`, the result was inactive.
On to `CCCC(=O)OCCC(C)C`, for which the outcome was inactive.
Take `Cc1ncc(CO)c(CO)c1O`: the outcome was inactive.
On the same count and under the same terms, for `CCN(CC)C(=O)c1cc(S(=O)(=O)Cc2ccccc2)c(N2CCC(c3ccccc3)CC2)cc1N(CC)CCN(C)C` the value was “inactive”.
`CCCCOC(=O)CC(CC(=O)OCCCC)(OC(C)=O)C(=O)OCCCC`: the outcome was inactive.
`Cc1ccc2oc(CN(Cc3ccccc3)C(=O)Nc3c(F)cc(F)cc3F)c(-c3ccc(Cl)cc3)c2c1`: the outcome was inactive.
With `CCCCCCCCOC(=O)c1cc(O)c(O)c(O)c1`, the result was inactive.
As for `O=c1[nH]sc2ccccc12`, the outcome was inactive.
Consider `CCCCCCCCOc1ccc(C(=O)c2ccccc2)c(O)c1`, for which the outcome was inactive.
Same read-out and setting: for `CN1C(=O)N(c2ccccc2Br)Cc2cnc(Nc3ccc4c(c3)OCC(CO)O4)nc21` (stereo not drawn) the value was “inactive”; for `Clc1ccccc1C(c1ccccc1)(c1ccccc1)n1ccnc1`, “inactive”; for `CC(O)CC(C)(C)O` (stereo not drawn), “inactive”.
In the case of `CCOC(=O)O[C@H](C)OC(=O)c1ccc2c(c1)cc(C(=O)NC1CCN(C(C)C)CC1)n2Cc1cc(-c2ccc(Cl)s2)on1`, the result was inactive.
On the same count and under the same terms, for `O=CCCCC=O` the value was “inactive”; for `CC(C)(c1cc(Br)c(O)c(Br)c1)c1cc(Br)c(O)c(Br)c1`, “inactive”; for `Cc1cccc2ccccc12`, “inactive”.
The same measure, in the same setting: with `CC(C)(O)c1ccc(CNC(=O)c2cccnc2Oc2ccc3nonc3c2)cc1` the entry was “inactive”.

As usually defined, the AC50 is the concentration giving half of the maximal activity seen.

The values above are taken from PubChem BioAssay (EPA / NIEHS).
